Outcome and AC50 data for 39 compounds are collected here from PubChem BioAssay (EPA / NIEHS).

Molecules are shown by their SMILES. “And” between values parts separate entries of the source, which are not always exact repeats. Equal entries are not always repeated. Where a structure was tested more than once in an assay, its records may differ in their call. The source made the active and inactive calls. The calls were made as follows: active = hit-call score of the fitted dose curve at least 0.9, where 1 is the maximum; inactive = score below 0.9.

Read-out in this test: Matrix Metallopeptidase 1 (MMP1), MMP1 (gene 4312)
The test can be described thus: BSK_BE3C_MMP1: BioMAP Diversity Plus: BE3C Assay for Matrix Metallopeptidase 1 (MMP1) Biomarker Activity (AID 2283024). Particulars: primary human bronchial epithelial cells; actives raise or lower the signal. Here is the method: BSK_BE3C is a cell-based, multiplexed-readout assay that uses bronchial epithelial cell, a human lung primary cell, with measurements taken at 24 hours after chemical dosing in a 96-well plate.BSK_BE3C_MMP1 is an assay component measured in the BSK_BE3C assay. It measures MMP-1 antibody related to regulation of gene expression using ELISA technology.Data from the assay component BSK_BE3C_MMP1 was analyzed into 1 assay endpoint. This assay endpoint, BSK_BE3C_MMP1, was analyzed with bidirectional fitting relative to DMSO as the negative control and baseline of activity. Using a type of binding reporter, gain or loss-of-signal activity can be used to understand changes in the signaling as they relate to the gene MMP1. Furthermore, this assay endpoint can be referred to as a primary readout, because this assay has produced multiple assay endpoints where this one serves a signaling function. To generalize the intended target to other relatable targets, this assay endpoint is annotated to the protease intended target family, where the subfamily is matrix metalloproteinase.
The levels of cell surface (or secreted, indicated by the prefix "s") biomarker endpoints were measured by ELISA. Overt cytotoxicity to cells in confluent adherent cultures (all systems other than the BT system) was assessed by measuring total protein levels using sulforhodamine B (SRB) staining in parallel cultures at the time of biomarker measurements, indicated as SRB endpoints. For proliferation assays for adherent cell types, individual cell types are cultured at sub-confluence and relative cell numbers quantified by SRB staining at time points optimized for each system (48 h: 3C and CASM3C systems; 72 h: BT and HDF3CGF systems; 96 h: SAg system). SRB was performed by staining cells with 0.1% SRB after fixation with 10% TCA and reading wells at 560 nm.Viability and proliferation of PBMC (T cells) was quantified by Alamar Blue reduction for the SAg and BT systems. For PBMC viability (referred to as PBMC Cytotoxicity within the assay endpoint names), cells were plated (75,000/well in a 96-well plate) and then chemical samples added for 1 h before addition of activators, SEB and TSST-1 (20 ng/mL final concentration each). Cells were incubated for 90 h. Then, Alamar Blue (20 uL/well) (Invitrogen, Cat DAL1100) was added for 6 h, and the plates were read with a fluorescence microplate reader at 546/580 nm (excitation/emission). For PBMC proliferation, cells were plated and activated as above but incubated for only 16 h prior to addition of Alamar Blue. Plates were read after 6 h.
Turning to `ClCCOCCCl`, the outcome was inactive.

With `COC(=O)Nc1nc2ccccc2[nH]1`, the outcome was inactive. On the same count and under the same terms, with `CC(C)(C)C(O)(CCc1ccc(Cl)cc1)Cn1cncn1` (stereo not given) the entry was “inactive”. Still for that read-out and setting: with `[As]#[In]` the entry was “inactive”; with `ClC1=C(Cl)C2(Cl)C3C(Cl)C=CC3C1(Cl)C2(Cl)Cl` (stereo not given), “inactive”; with `Brc1ccc(Oc2ccccc2)cc1`, “inactive”. With `[Cl-].[Cl-].[Hg+2]`, the AC50 – broadly, the concentration at which the activity in the assay is half-maximal – is 31.4 µM (active). As to `OCCOCCO`, the result was inactive. Still for that read-out and setting: with `COP(=S)(OC)SCN1C(=O)c2ccccc2C1=O` the entry was “inactive”; with `c1ccc2c(c1)-c1cccc3cccc-2c13`, “inactive”.

As to `O=C(N[C@H](c1ccccc1)[C@@H]1CN2CCC1CC2)c1c(Cl)ccc(C(F)(F)F)c1Cl`, the AC50 is 44.2 µM (active). On to `CC(C)(C)OOC(=O)c1ccccc1`, for which the result was inactive. Same read-out and setting: with `N#CC(Br)(Br)C(N)=O` the entry was “inactive”. `C[N+](C)(C)CC1CO1` (stereo not given): the outcome was inactive. Same read-out and setting: with `CCCSC(=O)N(CCC)CCC` the entry was “inactive”; with `Cn1cc(-c2ccccc2)c(=O)c(-c2cccc(C(F)(F)F)c2)c1`, “inactive”; with `Cc1ccc(N=C=O)cc1N=C=O`, “inactive”.

In the case of `CN(C)[C@@H]1C(=O)C(C(N)=O)=C(O)[C@@]2(O)C(=O)C3=C(O)c4c(O)cccc4[C@@](C)(O)[C@H]3C[C@@H]12`, the result was inactive. With `Nc1cc(Cl)cc(C(=O)O)c1Cl`, the result was inactive. Same read-out and setting: to `O=C1CCCO1` belongs “inactive”; to `Cc1ccc(N)c(N)c1`, “inactive”. As to `C=CCc1ccc2c(c1)OCO2`, the result was inactive. On the same count and under the same terms, with `CCOc1cccc(C2(N3CCN(c4ccccc4)CC3)CCC(C)CC2)c1` (stereo not given) the entry was “inactive”; with `COC(=O)c1ccccc1N`, “inactive”. On the same count and under the same terms, with `CN(C)c1ccccc1` the entry was “inactive”; with `CNC(=O)Oc1cccc2c1OC(C)(C)C2`, “inactive”. The same measure, in the same setting: with `CCC12COCN1COC2` the entry was “inactive”; with `OCCCBr`, “inactive”; with `C1=Cc2cccc3cccc1c23`, “inactive”. For `CCN(CC)CCO`, the outcome was inactive. `Nc1ccc(Oc2ccc(N)cc2)cc1`: the result was inactive. For `Cc1ccc([N+](=O)[O-])cc1`, the outcome was inactive. Consider `O=[N+]([O-])c1ccc(Oc2ccc(Cl)cc2Cl)cc1`, for which the result was inactive. Still for that read-out and setting: with `O=C(O)C1C2CCC(O2)C1C(=O)O` (stereo not given) the entry was “inactive”; with `CC(C)(C)OOC(C)(C)CCC(C)(C)OOC(C)(C)C`, “inactive”; with `Oc1ccccc1Cl`, “inactive”. Same read-out and setting: with `Oc1ccc2ccc3cccc4ccc1c2c34` the entry was “inactive”. As for `CCCCCCCCOC(=O)c1ccc(C(=O)OCCCCCCCC)c(C(=O)OCCCCCCCC)c1`, the outcome was inactive.

As to `CCNS(=O)(=O)C(F)(F)C(F)(F)C(F)(F)C(F)(F)C(F)(F)C(F)(F)C(F)(F)C(F)(F)F`, the concentration at half-maximal activity (AC50) was 4.99 µM (active) and 11.3 µM (active); the outcome was inactive.
